High-throughput results deposited in PubChem by several laboratories.
GDH-TPI inh – GDH-TPI coupled enzyme inhibition counter-screen; GDH-TPI coupled enzyme counterscreen, NADH absorbance; inhibition, % at 4.8 µM; 360,000 tested, 1.2% active; in the data active means inhibition above about 30%;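 further: 0% = DMSO wells and 100% = wells lacking the enzyme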
BH1578 lux ind – quorum light induction in luxS cqsA deficient V. cholerae; V. cholerae BH1578 lux reporter, luminescence, 6 h; activation, % at 18.7 µM; 350,000 tested, 0.16% active; AID 588436; in the data active means activation mostly above about 9.7%, no sharp cut-off
FBA Mtb inh – inhibits M. tuberculosis FBA enzyme; P9WQA3; purified M. tuberculosis FBA, fluorescence read-out; inhibition, % at 1 µM; 360,000 tested, 2.3% active; AID 588726; in the data active means inhibition above about 27%;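 further: 0% = vehicle and 100% = reference inhibitor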
Target sequence (P9WQA3 whole entry, looked up): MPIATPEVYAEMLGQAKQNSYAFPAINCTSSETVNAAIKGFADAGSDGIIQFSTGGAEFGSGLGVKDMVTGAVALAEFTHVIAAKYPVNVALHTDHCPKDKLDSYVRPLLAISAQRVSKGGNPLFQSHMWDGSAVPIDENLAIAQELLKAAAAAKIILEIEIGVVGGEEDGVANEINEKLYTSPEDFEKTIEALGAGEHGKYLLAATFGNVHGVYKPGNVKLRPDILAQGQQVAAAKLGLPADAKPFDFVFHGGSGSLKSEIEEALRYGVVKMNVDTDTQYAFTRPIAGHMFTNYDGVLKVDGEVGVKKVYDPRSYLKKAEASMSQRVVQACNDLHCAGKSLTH
BioA inh – BioA (M. tuberculosis) enzyme inhibition. purified M. tuberculosis BioA enzyme, plate reader. inhibition, % at 9.99 µM. 360,000 tested, 0.096% active. AID 602481; in the data active means inhibition above about 40%
* marks the source's active call; other numbers are inactive results; i = inactive; · = no result given; + = active, no number. Shown are actives, neighbours in structure and some others; about 3% of the full set was active somewhere.

SMILES | GDH-TPI inh | BH1578 lux ind | FBA Mtb inh | BioA inh
Cc1ccc(S(=O)(=O)CCC(=O)c2ccc(O)cc2O)cc1 | 43* | 0 | -1 | -2
CN1c2ccc(-c3ccc(C#N)cc3)cc2[C@@H]2[C@@H](CCN2C(=O)Nc2cccc(F)c2)[C@@H]1CO | · | · | · | -1
Cc1c(N=C2NN=C(c3c[nH]c4ccccc34)CS2)c(=O)n(-c2ccccc2)n1C | 50* | i | 0 | 1
CC(=O)Nc1nnc(-c2ccco2)o1 | -11 | -1 | 0 | ·
COc1ccc(-c2oc3ccc(-c4ccc5c(c4)OCO5)cc3c2C#CC2(O)CCCCC2)cc1 | 54* | -6 | 45* | 0
COc1cc(/C=N\NC(=O)c2sc(N)nc2C)cc(OC)c1OC | 41* | i | -9 | -1
C[C@H]1CN([C@@H](C)CO)C(=O)CCCn2cc(nn2)CO[C@H]1CN(C)Cc1ccc(Oc2ccccc2)cc1 | · | · | · | 0
CO[C@H]1CN(C)C(=O)c2cc(NC(=O)c3ccccc3)ccc2OC[C@@H](C)NC[C@@H]1C | · | · | · | 1
O=C(Nc1c(F)c(F)c(F)c(F)c1F)NC1CCCCC1 | 7 | · | 0 | 0
O=[N+]([O-])c1ccc(-c2ccc(/C=N/n3cnnc3)o2)c(Br)c1 | 26 | 2 | -4 | 2
O=c1oc2ccccc2cc1-c1nc2ccccc2o1 | 60* | 0 | + | -1
CC1=C(C(=O)NC2CC(C)(C)Cc3c2cnn3-c2cccc(F)c2)OCCO1 (centres undefined) | -6 | i | 2 | 58*
CC(C)NC(=O)N[C@@H]1CC[C@H](CCNS(=O)(=O)c2ccc(Cl)cc2)O[C@@H]1CO | · | · | · | -1
CCCCn1c(=O)nc2n(-c3ccc(C)cc3)c3ccccc3cc-2c1=O | -12 | 0 | 11 | 1
Cc1nc(N)sc1C(=O)N/N=C/c1ccco1 | 38* | i | -1 | 1
CCOc1cc(/C=N/NC(=O)C(=O)NC2CC2)cc(Br)c1O | 33* | 0 | 1 | -1
COc1ccc2nc(N)sc2c1 | 2 | 0 | 4 | 2
N#Cc1nc(-c2cccs2)oc1N1CCOCC1 | 28 | 0 | + | 2
COc1ccc(-c2ccc(C(=O)NCC3CCOCC3)c3occc23)c(C)c1 | -4 | 0 | 132* | 1
COc1ccccc1CCC(=O)Nc1ccc2c(c1)c(=O)n(C)n2-c1cccs1 | 8 | 0 | 1 | -1
COC(=O)C1C2c3ccccc3OC1(C)N=c1s/c(=C/c3cn(C)nc3C)c(=O)n12 (centres undefined) | 55* | 0 | -7 | ·
COc1cc(/C=N/NC(=O)c2ccc3c(c2)OCO3)ccc1O | 35* | 0 | 1 | -2
Cc1ccc2nc(-c3ccc(NC(=O)c4ccco4)cc3)[nH]c2c1 | 54* | i | 1 | -1
CCOC(=O)c1oc2c(CN3CCN(C)CC3)c(O)ccc2c(=O)c1-c1ccccc1OC | 15 | 0 | -4 | -2
Cc1ccc(/C=N/Nc2nc3ccccc3s2)o1 | 56* | 0 | -4 | ·
SMILES | GDH-TPI inh | BH1578 lux ind | FBA Mtb inh | BioA inh
CCOC(=O)/C(=N\Nc1ccc(Br)cc1)N1CC(C)OC(C)C1 (centres undefined) | 37* | 0 | -4 | 0
CS(=O)(=O)c1sc2nc(-c3cccs3)cc(-c3ccccc3)c2c1N | 31* | 1 | 15 | ·
O=C(O)C/C(=C\c1ccc(N2CCOCC2)c([N+](=O)[O-])c1)c1nc2ccccc2s1 | 33* | 4 | 0 | 2
COc1cccc(CNC(=O)c2cccc(Br)c2)c1 | 8 | 0 | 0 | ·
C[C@H]1CN([C@@H](C)CO)C(=O)c2cc(NC(=O)Cc3cn(C)c4ccccc34)ccc2O[C@H]1CN(C)C | · | · | · | -2
COc1cc(OC)c(OC)cc1/C=N/NC(=S)NCC1CCCO1 (centres undefined) | 34* | -1 | 14 | 0
O=S(=O)(N[C@H]1CC[C@@H](CCn2cc(C3CC3)nn2)O[C@@H]1CO)c1ccc(Cl)cc1 | · | · | · | 1
COCc1cc(C)nc(Nc2ccccc2OC)c1C#N | 14 | i | 3 | 0
O=C(OCC(=O)N1CCOCC1)c1cc(S(=O)(=O)N2CCOCC2)c(Cl)cc1Cl | 10 | i | 1 | 7
CC(Oc1ccc2c(-c3ccccc3)cc(=O)oc2c1)C(=O)NCCN1CCOCC1 (centres undefined) | 21 | -1 | -2 | 7
COc1ccccc1C#Cc1ccc2c(c1)[C@H]1[C@H](CCN1C(=O)c1ccncc1)[C@H](CO)N2 | · | · | · | 0
CCOC(=O)c1cc2c(=O)n3ccccc3nc2n(Cc2ccco2)c1=NC(=O)c1cccc(OC)c1 | 39* | -1 | 139* | 9
